Out of some 320,000 compounds screened, about 2,100 (0.66%) were called active. Not shown: some 53% with an inconclusive outcome. Calls come from the whole dose curve; as a rule, active = well fitted inhibition curve with a large enough effect in the signal ratio, with a control signal flat (not every such curve was filed as active); inconclusive = small, poorly fitted or top-dose-only effect, or effect the other way, or a change in a side signal; inactive = flat fitted curve, though single readings scatter; the % refers to the signal ratio. Many of the other results were omitted from the sample, so actives are more common in it than they were.
Assay: qHTS Assay for Lipid Storage Modulators in Drosophila S3 Cells;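 for cell number change: cells counted by Cell Tracker Red CMTPX staining in the red channel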
Settings: BODIPY lipid droplet fluorescence, 18-24 h, cells fed with added oleic acid; cell number change: measured here: cell count max response; series mostly up to 46.1 µM
Source text: NIH Molecular Libraries Probe Production Centers Network [MLPCN] NIH Chemical Genomics Center [NCGC] MLPCN Grant: 1 R03 MH085686-01 Assay Submitter (PI): Beller, Mathias; Max-Planck-Institut fur Biophysikalische Chemie NCGC Assay Overview: Storing lipids as a reservoir for energy or the anabolism of elementary metabolites is a common feature of probably all cells and is conserved from bacteria to humans. The universal cellular lipid storage organelle is the so-called lipid storage droplet (LD). Although ubiquitous, LDs share a simple structure composed of a hydrophobic core that harbors the storage lipids, which is shielded by a droplet-specific phospholipid monolayer to which proteins are attached. The current model of LD biogenesis involves an incorporation of the lipid core into the membrane leaflets of the endoplasmic reticulum (ER) followed by a subsequent budding-like maturation of a LD, which ultimately pinches off. Once released, LD volume can increase by localized lipogenesis or fusion of existing droplet. Storage lipids are re-mobilized enzymatically by lipase activity. Lipase regulation in the adipocyte is heavily studied and involves multiple components including catecholamine signaling, the LD-associated proteins Perilipin and comparative gene identification (CGI-58) and at least two lipases named hormone sensitive lipase (HSL) and adipocyte triglyceride lipase (ATGL). LD regulation outside of the adipocyte is poorly understood and only few components are known. However, there is an urgent need to learn more about ectopic fat depots as mislocalized storage of lipids, for example in the liver or muscle, is an eminent health problem associated with insulin resistance or the metabolic syndrome. We developed a laser-scanning cytometer assay to enable 1,536-well screening and combined the results of the small molecules screen with an RNAi database based on lipid storage.
Triacsin C (Sigma-Aldrich T-4540), an inhibitor of long-chain fatty acyl CoA synthetase that blocks synthesis of triglycerides, was used as a positive control for lipid under-storage. A total of 23 nL of compound solution of different concentrations were transferred to the assay plates using a Kalypsys pin tool equipped with a 1,536-pin array containing 10-nL slotted pins (FP1S10, 0.457-mm diameter, 50.8 mm long; V&P Scientific). One microliter of oleic acid (400 uM) was added, and the plate was lidded with stainless steel rubber gasket lined lids containing pinholes. […] Fluorescence was detected by excitation of the fluorophores with a 488-nm laser on an Acumen Explorer (TTP Lab Tech). The total intensity in channel 2 (500-530 nm) reflected lipid droplet accumulation. Cells were detected using channel 3 (575-640 nm) with 5-um width and 100-um depth filters. The ratio of the number of objects in PMT channel 2 over the number of objects in PMT channel 3 was also calculated. Percent activity was computed relative to an internal control (100% inhibited lipid droplet deposition due to the presence of 20 uM Triacsin C), which was added to 32 wells/plate.
Potency is the fitted concentration of half-maximal effect.

| SMILES | Potency | cell number change [%] |
| --- | --- | --- |
| CCCN(CC(=O)Nc1ccccc1OC)C(=O)C1CCCC1 | 3.66 µM (active) | – |
| CC(=O)Nc1ccc(S(=O)(=O)Oc2cccc(N3C(=O)C4CCCCC4C3=O)c2)cc1 (stereo unspecified) | inactive | 5.92 |
| COc1ccccc1-n1cnnc1SCC(=O)N1CCN(C(=O)c2ccco2)CC1 | inactive | 21.6 |
| CC(Oc1ccc2c3c(c(=O)oc2c1)CCC3)C(=O)NCc1ccccn1 (stereo unspecified) | inactive | 1.9 |
| CCOc1ccc(C(=O)CCC(=O)N(CC)CC(=O)NCc2cccs2)cc1 | inactive | 12.9 |
| COc1ccc(CCNC(=O)c2ccco2)cc1OC | inactive | 10.7 |
| Cc1ccnc(NC(=O)CCC(=O)N(CC(=O)NC(C)(C)C)Cc2ccc3c(c2)OCO3)c1 | 23.1 µM (active) | -17.5 |
| O=C(Cn1c2ccccc2c2nc3n(c(=O)c21)CCS3)Nc1ccccc1C(F)(F)F | inactive | -11.3 |
| Nc1cccc2c1C(=O)N(C(=O)/C=C/c1ccc(F)cc1)C2=O | inactive | -29.8 |
| CCC1CCCCN1CCCNC(=O)C1CCCN(c2nn3c(=O)cc(C)nc3s2)C1 (stereo unspecified) | inactive | – |
| CC(C)[C@H](NC(=O)NCc1ccc(Cl)cc1)C(=O)O | inactive | – |
| CC(=O)Nc1cccc(-c2nc3ccccc3o2)c1 | inactive | – |
| COC(=O)c1c(NC(=O)CCl)sc(C(=O)N2CCOCC2)c1C | 0.651 µM (active) | -18.1 |
| COc1ccc(/C=N\Nc2ccccc2[N+](=O)[O-])c(C(=O)O)c1OC | inactive | 2.19 |
| NNC(=O)c1cc(C2CC2)nc2ccc(Br)cc12 | inactive | -5.67 |
| COC(=O)c1ccc(COC(=O)C2CC(O)CN2S(=O)(=O)c2ccc([N+](=O)[O-])cc2)cc1 (stereo unspecified) | inactive | 2.24 |
| O=C(NCCNc1nccc(C(F)(F)F)n1)c1cccc(C(F)(F)F)c1 | inactive | 8.97 |
| Cc1c(C)c2ccc(OCC(=O)Nc3ccccn3)c(C)c2oc1=O | inactive | 15.9 |
| O=C(c1ccc(N2C(=O)C3CC=C(Cl)CC3C2=O)cc1)N1CCOCC1 (stereo unspecified) | inactive | 30 |
| COc1ccccc1CNS(=O)(=O)c1ccc2c(c1)CC(C)N2C(=O)C1CCC1 (stereo unspecified) | 5.17 µM (active) | -14.7 |
| O=C(NCc1cccc(Cl)c1)c1cccc(C(F)(F)F)c1 | inactive | -1.35 |
| O=C(NC(NC(=S)Nc1c(Cl)cccc1Cl)C(Cl)(Cl)Cl)c1cccc([N+](=O)[O-])c1 (stereo unspecified) | 3.66 µM (active) | 18.3 |

| SMILES | Potency | cell number change [%] |
| --- | --- | --- |
| O=C(O)CSc1nnnn1C1CCCCC1 | inactive | 12.8 |
| COc1ccc(S(=O)(=O)N2CCCC2)c2ccccc12 | inactive | 12.2 |
| Cc1c(/C=N/N=C2\CCC3C4CCc5cc(O)ccc5C4CCC23C)cnn1C (stereo unspecified) | inactive | 13.3 |
| Cc1cc(C)cc(OCC(=O)OCC(=O)NCc2ccco2)c1 | 23.1 µM (active) | 10.8 |
| COc1ccc(-n2ncc(C(C)NS(=O)(=O)c3cc(F)ccc3C)c2C)cc1 (stereo unspecified) | 9.2 µM (active) | -20.2 |
| CC(C)OCCCNC(=O)CCC(=O)NNc1nc2ccccc2c2nc(-c3ccccc3)nn12 | 11.6 µM (active) | -5.84 |
| CC1(C)CC2CC(C)(CN2C(=O)c2cc(-c3ccc(O)cc3)on2)C1 (stereo unspecified) | 0.92 µM (active) | 16.1 |
| CCOC(=O)C(NC(=O)c1ccc(F)cc1)(Nc1sc2c(c1C(N)=O)CCC2)C(F)(F)F (stereo unspecified) | inactive | -0.472 |
| COc1cc(CNc2ncn[nH]2)ccc1OCC(=O)NC(C)(C)C | inactive | -0.636 |
| COc1ccc(NC(=O)C2C3C=CC4(O3)C2C(=O)N(CCN2CCCCC2C)C4C(=O)NC2CCCC(C)C2C)cc1 (stereo unspecified) | inactive | -11.9 |
| CC(=O)c1ccccn1 | inactive | 12.7 |
| O=S(=O)(Nc1nnc(C2CCCCC2)s1)c1ccc(F)cc1 | inactive | -12.8 |
| C/C(=N\NC(=O)c1cccc([N+](=O)[O-])c1)c1cccc(NC(=O)C2CC2)c1 | inactive | -1.94 |
| CC1CCC(N2CCN(c3ccc([N+](=O)[O-])cc3)CC2)CC1 (stereo unspecified) | inactive | -15.6 |
| COC(=O)COc1ccc(NC(=O)Cn2nc(-c3ccccc3)c3ccccc3c2=O)cc1 | inactive | 0.0736 |
| CCN1CCN(C(=S)Nc2ccc(C(C)=O)cc2)CC1 | inactive | – |
| CC(Sc1nccn1C)C(=O)Nc1ccccc1 (stereo unspecified) | inactive | -8.41 |
| CCCNc1nc(N)nc(-c2cc(Cl)ccc2OC)n1 | inactive | 5.2 |
| CCOC(=O)CN1C(=O)C(O)(c2c(C)[nH]c3ccccc23)c2ccccc21 (stereo unspecified) | inactive | 8.53 |
| N#Cc1ccc(/C=N/NC(=O)c2cc(-c3cccs3)nc3ccccc23)cc1 | inactive | 12.5 |
| COCCCNC(=O)/C=C1\Sc2ccccc2N(Cc2ccccc2F)C1=O | inactive | 12.6 |
| O=C1c2cc3ccccc3c(-c3ccccc3)c2C(=O)N1c1ccccn1 | 23.1 µM (active) | -7.79 |

| SMILES | Potency | cell number change [%] |
| --- | --- | --- |
| COc1ccc(NC(=O)c2ccc(S(=O)(=O)N3CCCCC3)cc2)c(OC)c1 | inactive | -34.1 |
| CCc1ccc(C(=O)/C=C/c2ccc([N+](=O)[O-])o2)cc1 | 1.3 µM (active) | -21.1 |
| Cc1ccc(-c2nc(CS(=O)CC(=O)NCCCc3ccccc3)c(C)o2)cc1 (stereo unspecified) | inactive | 13.7 |
| CN(CC(=O)O)S(=O)(=O)c1ccc(F)cc1 | inactive | 12.3 |
| O=C(O)CCCN=C1NC2(CCCC2)Cc2ccccc21 | inactive | 11.6 |
| O=C(CCN1C(=O)[C@@H]2Cc3ccccc3CN2C1=O)N[C@H](C(=O)O)c1ccccc1 | inactive | 8.94 |
| FC(F)(F)c1nnc(-c2ccccc2)nc1N1CCOCC1 | inactive | – |
| O=C(CN1C(=O)NC2(CCc3ccccc32)C1=O)c1ccccc1 (stereo unspecified) | inactive | 29.9 |
| Cc1ncc(CO)c(/C=N/NC(=O)c2ccccc2Br)c1O | inactive | 0.48 |
| O=C(CN1C(=O)NC(Cc2ccccc2)C1=O)Nc1ccccc1 (stereo unspecified) | inactive | – |
| Nc1ncc(Br)cc1S(=O)(=O)Nc1ccccc1F | inactive | – |
| Cc1noc(C)c1COc1ccc(C(=O)NCC2CCCO2)cc1 (stereo unspecified) | inactive | -13.5 |
| Cc1c(C(=O)NCC2COc3ccccc3O2)oc2ccc(S(=O)(=O)N3CC(C)CC(C)C3)cc12 (stereo unspecified) | inactive | 0.959 |
| CC(C(=O)Nc1ccc2nccnc2c1)N1C(=O)C2C3C=CC(C3)C2C1=O (stereo unspecified) | inactive | 0.122 |
| CC1CCN(c2ccc(NC(=O)c3ccc([N+](=O)[O-])o3)cc2)CC1 | 16.4 µM (active) | 0.613 |
| CCOc1ccc(-c2ccc(NS(=O)(=O)c3ccc([N+](=O)[O-])cc3)cc2)nn1 | inactive | 0.33 |
| Cc1cc2oc(=O)sc2cc1NS(=O)(=O)c1ccccc1 | 7.31 µM (active) | 5.22 |
| COc1cc(NC(=O)C2=CC(c3ccc(C)cc3)=NS(=O)(=O)N2C)cc(OC)c1OC | 1.46 µM (active) | -6.34 |
| O=C(C1CCN(c2nnc(-n3cccc3)s2)CC1)N1CCCCC1 | inactive | – |
| COc1ccc(S(=O)(=O)N(C)c2ccc(C(=O)N3CCCCC3)cc2)cc1 | inactive | – |
| CS(=O)(=O)NCc1ccc(C(=O)NC2CCCCC2)cc1 | inactive | – |
| O=C(NCC1OCCCN1S(=O)(=O)c1cc(F)ccc1F)C(=O)NC1CCCCCC1 (stereo unspecified) | 4.61 µM (active) | 3.2 |

— PubChem BioAssay AID2685 (National Center for Advancing Translational Sciences (NCATS), 2010)
